PubChem BioAssay (NCI)
This is part of a sample that, as a whole, favours compounds with a hit. Of some 79,000 tested, about 15% had one in any assay. Active and inactive are the calls of the source. Rule as the data show it: active = growth inhibition above about 70%; inactive = the rest.

Key:
[1] = NCI Yeast Anticancer Drug Screen. Data for the wt1 strain (AID 149);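 also: 0% = growth of vehicle-treated wt1 cultures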; details: S. cerevisiae wt1 strain (SPY 50644) growth inhibition, active compounds read high
Outline: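 Yeast wt1 strain exposed to compounds; growth inhibition measured relative to vehicle-treated controls.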

[2] = NCI Yeast Anticancer Drug Screen. Data for the rad50EPP+ strain (AID 151);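 also: 0% = growth of vehicle-treated control cultures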; details: S. cerevisiae rad50 mutant strain, active compounds read high
Outline: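 Genetically defined yeast (rad50EPP+, DNA damage repair alteration) is grown with compound, and inhibition of growth is expressed relative to vehicle-treated controls.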

[3] = NCI Yeast Anticancer Drug Screen. Data for the mgt1 strain (AID 153); details: S. cerevisiae mgt1 mutant growth inhibition, active compounds read high
Outline: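 In the mgt1 strain, test compounds were added and growth inhibition was determined relative to vehicle-treated controls.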

[4] = NCI Yeast Anticancer Drug Screen. Data for the rad50 strain (AID 155);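 also: 0% = growth of vehicle-only cultures of the same strain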; details: S. cerevisiae rad50 strain growth inhibition, active compounds read high
Outline: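 Yeast carrying a defined DNA repair defect were exposed to test compounds, and growth was compared with vehicle-treated controls to give percent inhibition.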

[5] = NCI Yeast Anticancer Drug Screen. Data for the mec2-1 strain (AID 157); details: S. cerevisiae mec2-1 strain, active compounds read high
Outline: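 Each compound was tested on mec2-1 yeast, a strain altered in DNA damage repair or cell cycle control. Growth inhibition is reported relative to vehicle.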

[6] = NCI Yeast Anticancer Drug Screen. Data for the sgs1 mgt1 strain (AID 161);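 also: 0% = growth of cultures given vehicle only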; details: S. cerevisiae sgs1 mgt1 strain, active compounds read high
Outline: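 Inhibition of yeast growth, normalised to vehicle-treated controls, is reported for a strain bearing genetic alterations in DNA damage repair.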

[7] = NCI Yeast Anticancer Drug Screen. Data for the CLN2oe strain (AID 163);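 also: 0% = growth of vehicle-only control cultures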; details: S. cerevisiae CLN2oe strain, active compounds read high
Outline: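 First, the altered yeast strain was treated with each compound; second, its growth was measured; finally, inhibition was derived by comparison with vehicle controls.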

[8] = NCI Yeast Anticancer Drug Screen. Data for the cln2 rad14 strain (AID 165);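 also: 0% = growth equal to vehicle treated cultures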; details: S. cerevisiae cln2 rad14 strain, active compounds read high
Outline: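 Test compounds were added to cln2 rad14 yeast cultures; inhibition of growth was then determined by comparison with vehicle treatment.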

[9] = NCI Yeast Anticancer Drug Screen. Data for the bub3 strain (AID 167); details: S. cerevisiae bub3 mutant strain, active compounds read high
Outline: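 Compounds were applied to a genetically altered yeast strain carrying a cell-cycle control defect. Growth inhibition was scored against vehicle-treated controls.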

[10] = NCI Yeast Anticancer Drug Screen. Data for the wt2 strain (AID 169);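 also: 0% = growth of vehicle-treated yeast cultures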; details: S. cerevisiae wt2 strain growth inhibition, active compounds read high
Outline: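 The panel's yeast strains carry defined changes in DNA repair or cell cycle genes. Each strain is grown with compound, and growth loss is scored relative to vehicle.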

[11] = NCI Yeast Anticancer Drug Screen. Data for the mlh1 strain (AID 171);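 also: 0% = growth of vehicle-treated control cultures of the same strain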; details: S. cerevisiae mlh1 strain growth inhibition, active compounds read high
Outline: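 Inhibition values reflect reduced yeast growth in the presence of compound, referenced to vehicle controls, using a strain chosen for its alteration in DNA repair or cell cycle control.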

[12] = NCI Yeast Anticancer Drug Screen. Data for the sgs1 strain (AID 173);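 also: 0% = growth of vehicle-only control cultures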; details: S. cerevisiae sgs1 mutant, active compounds read high
Outline: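 Vehicle-treated cultures served as reference for growth inhibition of a yeast strain altered in DNA damage repair or cell cycle control after compound exposure.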

[13] = NCI Yeast Anticancer Drug Screen. Data for the mlh1 rad18 strain (AID 175); details: S. cerevisiae mlh1 rad18 strain growth inhibition, active compounds read high
Outline: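 Inhibition values reflect reduced growth of mutant yeast versus vehicle-treated controls following compound exposure; the mutations affect DNA damage repair.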

[14] = NCI Yeast Anticancer Drug Screen. Data for the rad18 strain (AID 177); details: S. cerevisiae rad18 mutant growth inhibition, active compounds read high
Outline: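 Steps: expose repair-mutant yeast to compound; measure growth; express as inhibition relative to vehicle control.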

[15] = NCI Yeast Anticancer Drug Screen. Data for the rad14 strain (AID 159);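 also: 0% = growth of vehicle-treated control cultures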; details: S. cerevisiae rad14 strain growth inhibition, active compounds read high
Outline: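 Yeast cells carrying a defined DNA-repair defect were exposed to compounds, and growth inhibition was calculated relative to vehicle-treated control cultures.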

[16] = at 5.0 µM (retest, dose inferred, filed as 0.5)
[17] = at 50.0 µM (retest, dose inferred, filed as 5.0)

Measured: growth inhibition

CCOP(=O)(OCC)/C(C#N)=C/c1cccc(Oc2ccccc2)c1
inactive: [1]; at 1.2 µM -13% | [1]; at 3.7 µM -26% | [1]; at 11.0 µM 56% | [2]; at 1.2 µM 0% | [2]; at 3.7 µM -7% | [2]; at 11.0 µM 7% | [2]; at 33.0 µM 7% | [2]; at 100.0 µM 62% | [3]; at 1.2 µM -32% | [3]; at 3.7 µM -40% | [3]; at 11.0 µM 28% | [4]; at 1.2 µM -30% | [4]; at 3.7 µM -30% | [4]; [16] 2% | [4]; at 11.0 µM 42% | [5]; at 1.2 µM -8% | [5]; at 3.7 µM 1% | [5]; [16] -7% | [5]; at 11.0 µM 45% | [6]; [16] 1% | [7]; at 1.2 µM -12% | [7]; at 3.7 µM -23% | [7]; at 11.0 µM 42% | [8]; [16] -4% | [9]; at 1.2 µM -11% | [9]; at 3.7 µM -19% | [9]; [16] 22% | [9]; at 11.0 µM 41% | [10]; at 1.2 µM 1% | [10]; at 3.7 µM 1% | [10]; at 11.0 µM 38% | [11]; at 1.2 µM -2% | [11]; at 3.7 µM 9% | [11]; at 11.0 µM 48% | [12]; at 1.2 µM 10% | [12]; at 3.7 µM 3% | [12]; at 11.0 µM 44% | [13]; [16] -8% | [13]; [17] -3% | [14]; at 1.2 µM -6% | [14]; at 3.7 µM -16% | [14]; at 11.0 µM 53%
active: [1]; at 33.0 µM 96% | [1]; at 100.0 µM 97% | [3]; at 33.0 µM 95% | [3]; at 100.0 µM 96% | [4]; at 33.0 µM 96% | [4]; [17] 96% | [4]; at 50.0 µM 90.2% | [4]; at 100.0 µM 96% | [5]; at 33.0 µM 97% | [5]; [17] 98% | [5]; at 50.0 µM 93.5% | [5]; at 100.0 µM 98% | [6]; [17] 96% | [6]; at 50.0 µM 91.2% | [7]; at 33.0 µM 97% | [7]; at 100.0 µM 97% | [8]; [17] 97% | [8]; at 50.0 µM 90.5% | [9]; at 33.0 µM 97% | [9]; [17] 95% | [9]; at 50.0 µM 90.3% | [9]; at 100.0 µM 97% | [10]; at 33.0 µM 96% | [10]; at 100.0 µM 97% | [11]; at 33.0 µM 96% | [11]; at 100.0 µM 97% | [12]; at 33.0 µM 97% | [12]; at 100.0 µM 98% | [13]; at 50.0 µM 88.8% | [14]; at 33.0 µM 97% | [14]; at 100.0 µM 97%

O=[N+]([O-])c1ccc(/C=C\c2ccc3c(c2)OCO3)c([N+](=O)[O-])c1
active: [2]; at 33.0 µM 84% | [2]; at 100.0 µM 78% | [4]; [17] 92% | [4]; at 50.0 µM 85.2% | [4]; at 100.0 µM 85% | [5]; [17] 97% | [5]; at 50.0 µM 83% | [5]; at 100.0 µM 80% | [15]; at 100.0 µM 80% | [6]; [17] 88% | [6]; at 50.0 µM 78.6% | [8]; [17] 76% | [9]; [17] 93% | [9]; at 50.0 µM 99% | [12]; at 100.0 µM 79% | [13]; [17] 96%
inactive: [1]; at 1.2 µM -2% | [1]; at 3.7 µM -2% | [1]; at 11.0 µM 2% | [1]; at 33.0 µM 6% | [1]; at 100.0 µM 35% | [2]; at 1.2 µM 12% | [2]; at 3.7 µM 30% | [2]; at 11.0 µM 69% | [3]; at 1.2 µM -2% | [3]; at 3.7 µM 2% | [3]; at 11.0 µM 5% | [3]; at 33.0 µM 20% | [3]; at 100.0 µM 17% | [4]; at 1.2 µM 3% | [4]; at 3.7 µM 15% | [4]; [16] 33% | [4]; at 11.0 µM 29% | [4]; at 33.0 µM 54% | [5]; at 1.2 µM -3% | [5]; at 3.7 µM -3% | [5]; [16] 9% | [5]; at 11.0 µM 3% | [5]; at 33.0 µM 20% | [15]; at 1.2 µM 1% | [15]; at 3.7 µM 2% | [15]; at 11.0 µM 12% | [15]; at 33.0 µM 24% | [6]; [16] 11% | [7]; at 1.2 µM -2% | [7]; at 3.7 µM -3% | [7]; at 11.0 µM 7% | [7]; at 33.0 µM 16% | [7]; at 100.0 µM 25% | [8]; [16] 2% | [8]; at 50.0 µM 25.2% | [9]; at 1.2 µM -7% | [9]; at 3.7 µM -7% | [9]; [16] 2% | [9]; at 11.0 µM -5% | [9]; at 33.0 µM 28% | [9]; at 100.0 µM 68% | [10]; at 1.2 µM -2% | [10]; at 3.7 µM -3% | [10]; at 11.0 µM -1% | [10]; at 33.0 µM 8% | [10]; at 100.0 µM 66% | [11]; at 1.2 µM -1% | [11]; at 3.7 µM 1% | [11]; at 11.0 µM 7% | [11]; at 33.0 µM 16% | [11]; at 100.0 µM 63% | [12]; at 1.2 µM -2% | [12]; at 3.7 µM 1% | [12]; at 11.0 µM 9% | [12]; at 33.0 µM 19% | [13]; [16] 12% | [13]; at 50.0 µM 65.7% | [14]; at 1.2 µM -1% | [14]; at 3.7 µM 6% | [14]; at 11.0 µM 11% | [14]; at 33.0 µM 27% | [14]; at 100.0 µM 64%

S=C1N(c2ccc(Cl)cc2)C2=C(N=Nc3ccccc3)C(=Nc3ccccc3S2)N1c1ccccn1
active: [1]; at 100.0 µM 85% | [2]; at 33.0 µM 94% | [2]; at 100.0 µM 97% | [3]; at 33.0 µM 99% | [3]; at 100.0 µM 99% | [4]; at 33.0 µM 95% | [4]; [17] 99% | [4]; at 50.0 µM 98.5% | [4]; at 100.0 µM 99% | [5]; at 33.0 µM 99% | [5]; [17] 100% | [5]; at 50.0 µM 98.5% | [5]; at 100.0 µM 99% | [15]; at 33.0 µM 90% | [15]; at 100.0 µM 99% | [6]; [17] 99% | [6]; at 50.0 µM 99% | [8]; [17] 99% | [8]; at 50.0 µM 98.5% | [9]; at 33.0 µM 84% | [9]; [17] 99% | [9]; at 50.0 µM 98.3% | [9]; at 100.0 µM 98%
inactive: [1]; at 1.2 µM -3% | [1]; at 3.7 µM -3% | [1]; at 11.0 µM 3% | [1]; at 33.0 µM 29% | [2]; at 1.2 µM -11% | [2]; at 3.7 µM 3% | [2]; at 11.0 µM 61% | [3]; at 1.2 µM 13% | [3]; at 3.7 µM 15% | [3]; at 11.0 µM 66% | [4]; at 1.2 µM 6% | [4]; at 3.7 µM 12% | [4]; [16] 41% | [4]; at 11.0 µM 42% | [5]; at 1.2 µM 20% | [5]; at 3.7 µM 23% | [5]; [16] 3% | [5]; at 11.0 µM 62% | [15]; at 1.2 µM 14% | [15]; at 3.7 µM 19% | [15]; at 11.0 µM 40% | [6]; [16] 54% | [7]; at 1.2 µM -3% | [7]; at 3.7 µM -7% | [7]; at 11.0 µM 3% | [7]; at 33.0 µM 24% | [7]; at 100.0 µM 69% | [8]; [16] 13% | [9]; at 1.2 µM 22% | [9]; at 3.7 µM 22% | [9]; [16] 53% | [9]; at 11.0 µM 41% | [10]; at 1.2 µM -1% | [10]; at 3.7 µM -1% | [10]; at 11.0 µM 4% | [10]; at 33.0 µM 23% | [10]; at 100.0 µM 50%
